Calb biofilm kill: kills Candida albicans biofilms; C. albicans biofilm + clotrimazole, Alamar Blue; inhibition, % at 6 µM; 85,000 compounds, 0.14% hits; AID 834;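 active means inhibition above 20%; inactive means inhibition below 20%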;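 further: preformed 24 hr biofilms exposed to compound for 48 hr; 0% = biofilm without compound and 100% = blank killed by clotrimazole plus chlorhexidine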
TNAP act DEA: activators of human TNAP at intermediate phosphate acceptor | activation factor at 20 µM | P05186 | 64,000 tested, under 10 active | purified TNAP, CDP-star luminescence, 100 mM DEA, 30 min; hits give high values; scale: 0 levamisole-inhibited, 1 vehicle-only enzyme | AID 813;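 active means activation factor of at least 2 at 20 µM, relative to controls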
HePTP inh: blocks human HePTP tyrosine phosphatase; recombinant HePTP phosphatase activity, OD absorbance; 110,000 compounds, 0.64% hits; P35236; inhibition, % at 20 µM; in the data active means inhibition above about 50%;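 further: plate controls were vehicle for no effect and reference inhibitor for full effect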
Target sequence (P35236 whole entry, looked up): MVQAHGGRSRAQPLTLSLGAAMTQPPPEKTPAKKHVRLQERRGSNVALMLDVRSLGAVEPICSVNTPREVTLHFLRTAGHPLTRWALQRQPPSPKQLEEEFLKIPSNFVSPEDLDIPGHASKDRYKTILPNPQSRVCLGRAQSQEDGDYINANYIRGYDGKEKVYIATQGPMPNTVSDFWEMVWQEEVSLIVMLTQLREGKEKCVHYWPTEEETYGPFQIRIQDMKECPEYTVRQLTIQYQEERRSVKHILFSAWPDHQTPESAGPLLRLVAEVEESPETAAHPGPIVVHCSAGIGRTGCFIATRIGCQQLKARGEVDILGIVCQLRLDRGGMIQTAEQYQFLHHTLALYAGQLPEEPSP
DAT uptake mod: human DAT dopamine uptake with cocaine, either direction; B-score at 10 µM; Q01959; 110,000 compounds, 1.3% hits; AID 449768; LLC-PK1 hDAT cells, [14C]-dopamine uptake with cocaine IC80; actives deviate in either direction;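 active means Z score or B-score, a plate-position-corrected score, falls beyond the plate's 99.7% confidence bounds, in either direction; inactive means both scores lie inside the 99.7% bounds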;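 further: scored against the spread of the other compound wells on the same plate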
D1 allo mod: D1 dopamine receptor (human) allosteric modulation | B-score at 10 µM | 58,000 compounds, 5.9% hits | HEK293 D1, CRE-luciferase, dopamine EC30 potentiation; actives deviate in either direction;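 active means luminescence count or its row- and column-corrected plate score outside the 99.7% band of the plate's sample wells, on either side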
PLAP act: human PLAP activation; P05187; purified PLAP enzyme, luminescent substrate read-out; hits give high values; activation fold at 20 µM; 96,000 compounds, 1.2% hits; AID 696; in the data active means activation fold above about 2
An asterisk follows results filed as active; nt = no result shown. The full list was thinned out, with hits kept by preference.

SMILES | Calb biofilm kill | TNAP act DEA | HePTP inh | DAT uptake mod | D1 allo mod | PLAP act
CCCCCC(=O)Nc1cc2[nH]c(=O)cc(COC)c2cc1C | nt | nt | nt | -0.00069 | nt | 0.9
COc1nc(Nc2ccc(I)cc2)nc(OC)n1 | nt | nt | 5 | nt | nt | nt
COc1ccc(NC(=S)NNC(=O)C(C)n2nc(C)c([N+](=O)[O-])c2C)cc1 (stereo not drawn) | nt | nt | nt | -0.56 | nt | 2.3*
CCOC(=O)COc1ccc(/C=C(\C#N)c2nc3ccccc3[nH]2)cc1OC | nt | nt | 1 | nt | nt | nt
CCc1cccc(NC(=O)Cc2ccccc2)c1 | nt | nt | 102* | nt | nt | nt
CCCC(=O)Nc1ccc(NC(=O)c2ccc(C)c(C)c2)cc1 | nt | nt | -6 | nt | nt | nt
COc1ccc(C(=O)c2c[nH]c3ccccc23)cc1 | 2 | 0.9 | 8 | 0.33 | -2.2* | 0.8
CCOC(=O)c1ccccc1-c1csc(NS(=O)(=O)c2ccc(Cl)cc2)n1 | nt | nt | nt | -4.8* | nt | 1.2
CC(C)Cn1cnc2c(=O)oc3ccccc3c21 | 4 | nt | nt | -1.2 | nt | 0.8
COc1ccc(-c2c(C)n([O-])c3c([n+]2=O)CCC3)cc1 | nt | nt | 104* | nt | nt | nt
COc1cc(/C=N/NC(=O)CCc2c(C)n[nH]c2C)ccc1O | 7 | nt | nt | -9.4* | nt | 1
CC(C)(C)Cc1nc(-c2ccccn2)no1 | 5 | 0.9 | -3 | 1 | -0.16 | 0.8
Cn1c(=O)oc2cc(S(=O)(=O)Nc3ccc4c(c3)OCCO4)ccc21 | 7 | nt | nt | -0.078 | -1.4 | 1.1
O=C(COc1ccccc1)NNC(=O)COc1ccc(Br)cc1 | nt | nt | -6 | nt | nt | nt
COc1cccc(/C=N/NC(=O)c2ccc(-c3ccccc3)cc2)c1O | nt | nt | nt | 1 | nt | 2.1*
COc1cc2[nH]c(=O)n(CCCCCC(=O)N3CCN(c4ccccc4)CC3)c(=O)c2cc1OC | 3 | 1 | 9 | 3.5* | nt | 1.7
COc1ccc(S(=O)(=O)Nc2ccc(N(C)C(C)=O)cc2)cc1 | 42* | nt | nt | -1.1 | nt | 1.2
O=C(O)c1ccc2c(c1)ncn2C1CCCCC1 | nt | nt | nt | 0.1 | nt | 1
COc1ccc(OC)c(/C=C2\SC(N3CCC(C)CC3)=NC2=O)c1 | nt | nt | 10 | nt | nt | nt
CCOC(=O)c1cnn2c1NC1=C(CCc3ccccc31)C2C(F)(F)F (stereo not drawn) | nt | nt | 7 | nt | nt | nt
O=C(Nc1ccc(Cl)c(Cl)c1)c1cccc(F)c1 | nt | nt | -15 | nt | nt | nt
CCOC(=O)N1CCN(c2ncnc3c2oc2nc(C)c4c(c23)CC(C)(C)OC4)CC1 | 4 | 0.9 | 5 | nt | 1.7 | 1.5
O=C(O)c1cccc(N2C(=O)c3ccc(OCCOc4ccc5c(c4)C(=O)N(c4cccc(C(=O)O)c4)C5=O)cc3C2=O)c1 | nt | nt | 104* | nt | nt | nt
CC(C)(C)NC(=O)c1ccccc1N(Cc1ccccc1)S(=O)(=O)c1ccccc1 | nt | nt | 0 | nt | nt | nt
CCOc1ccccc1/C=N/N1CCN(Cc2ccc(Cl)cc2)CC1 | nt | nt | -4 | nt | nt | nt
SMILES | Calb biofilm kill | TNAP act DEA | HePTP inh | DAT uptake mod | D1 allo mod | PLAP act
O=C(COc1ccc(Cl)cc1Cl)NNc1nc(N2CCOCC2)nc(N2CCOCC2)n1 | nt | nt | 9 | nt | nt | nt
CC(C)(C)C(=O)NCCCc1nc2ccccc2n1CCCOc1ccc(Cl)cc1 | nt | nt | nt | 3.4* | nt | 1.5
O=C(Cc1cccs1)Nc1ccccc1C(=O)O | 3 | 0.9 | 5 | -0.25 | -1.2 | 0.9
Cc1ccc(C(=O)NC(=S)NCC2CCCO2)cc1 (stereo not drawn) | nt | nt | nt | 0.35 | nt | 0.9
CC1=NC(C(F)(F)F)(C(F)(F)F)C(C#N)=C(C)N1 | 6 | 1 | -1 | -3.8* | 0.15 | 0.9
O=C(Nc1ccc2c(c1)OCO2)c1noc2c1CCCCC2 | -1 | 0.9 | 9 | -1.9 | -4.4* | 0.9
CCOC(=O)c1c(NC(=O)c2cccc(OC)c2)sc2c1CCC2 | nt | nt | 8 | nt | nt | nt
CCOC(=O)c1cnc(SC2CCc3ccccc3C2=O)nc1N (stereo not drawn) | 7 | 0.8 | 5 | 2.7* | -0.0011 | 1.4
CCCCCCC(=O)Nc1c(O)c2ccccc2[nH]c1=O | 5 | 1 | 10 | -0.86 | -3.1* | 1
COc1ccc(OC)c(NC(=S)NC(NC(=O)CC(C)C)C(Cl)(Cl)Cl)c1 (stereo not drawn) | nt | nt | 5 | nt | nt | nt
COCCNC(=S)NNC(=O)c1ccco1 | 2 | nt | nt | 1.4 | nt | 2.1*
Cc1ccc(C)c(S(=O)(=O)NCc2ccc(C(=O)N3CCC(Cc4ccccc4)CC3)cc2)c1 | 7 | nt | nt | 3.5* | nt | 1.3
CCc1nc2scc(-c3cccs3)c2c(=O)o1 | 3 | nt | nt | -0.45 | nt | nt
COc1ccccc1CCNC(=O)CCn1c(=O)oc2ccccc21 | 8 | nt | nt | 1.4 | nt | 1.2
COc1ccccc1-c1cc(C)nc(N)c1C#N | nt | nt | -2 | nt | nt | nt
CCN1C(=O)C(C23CC4CC(CC(C4)C2)C3)NC1=S (stereo not drawn) | nt | nt | -24 | nt | nt | nt
O=C(Cn1nnc2ccccc21)NCc1ccccc1 | 6 | 0.9 | 4 | -8.5* | -2.1 | 0.9
C=CCn1c2ccccc2c2nnc(SCC(=O)Nc3c(C)n(C)n(-c4ccccc4)c3=O)nc21 | nt | nt | nt | 3* | nt | 1
CC(=O)c1sc(NC(=O)c2ccc3c(c2)OCO3)nc1C | nt | nt | 103* | nt | nt | nt
Brc1ccc2nc(CSc3ncn[nH]3)cn2c1 | 11 | 1.2 | 6 | 0.59 | -0.41 | 2.8*
O=c1nccc(NCc2ccco2)[nH]1 | 3 | 0.9 | 12 | 0.22 | -3* | 1
COc1ccccc1CNc1cc(CSc2ccc(Cl)cc2)nc(C)n1 | 0 | nt | nt | -0.028 | nt | 2*
Cc1csc(NC(C)c2nc3cc(C(F)(F)F)ccc3n2CCCO)n1 (stereo not drawn) | nt | nt | nt | -2.7* | nt | nt
COc1ccc(C(=O)Nc2ccc(C)cn2)c(OC)c1 | -2 | 0.8 | 15 | -0.11 | -9.5* | 0.8
Cc1ccc2ccc(C(Nc3ccccn3)c3ccccc3)c(O)c2n1 (stereo not drawn) | 4 | nt | nt | -0.74 | nt | 1.8
CCOC(=O)c1cnc(Nc2nc3ccccc3o2)nc1CN1CCN(C)CC1 | nt | nt | nt | nt | nt | 2*
Cc1ccc(OCc2nc(-c3ccccn3)no2)c(Br)c1 | 11 | 0.9 | 0 | 1.4 | -5.7* | 1.6
COc1ccccc1-c1cc(C(=O)NC(C)c2ccccc2)no1 (stereo not drawn) | 8 | 0.8 | 4 | 0.071 | -1.8 | 1
COc1ccc(CCNc2oc(-c3ccccc3OC)nc2C#N)cc1OC | 7 | 0.8 | 2 | 4.6* | 3.1 | 1.6
CC1(CC(=O)N/N=C/c2ccc(OCc3ccc(Cl)cc3Cl)cc2)OCCCO1 | nt | nt | nt | 3.4* | nt | 1.7

Source: PubChem BioAssay (several laboratories)
